Reference: PubChem BioAssay (Tox21)
A number with no mark means an inactive call. The source made the active and inactive calls. Calls follow the shape of the dose curve; as a rule, active = well fitted activation curve with a large enough effect in the repeat runs; inconclusive = weak or mixed curves; inactive = flat fitted curve, though single readings scatter.

Test: Caspase-3/7 induction in CHO-K1 cells by small molecules, qHTS assay (AID 1346980); also: nearly all actives have a fitted effect of over 15% in size
Details: CHO-K1 caspase-3/7 induction, Caspase-Glo luminescence, 17 h; series mostly up to 92.4 µM; caspase-3/7 activation: at the top concentration
Outline: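 Wild-type CHO-K1 cells exposed to compounds for 17hr at 37 C, 5% CO2. Caspase-3/7 activity then measured by Caspase-Glo 3/7 luminescence after 30min at room temperature.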
% is scaled to controls: 0 for no effect and ±100 for the full control effect; potency is read from the fitted curve at half-maximal effect.

SMILES	caspase-3/7 activation	Potency
CN1CCc2cc(Cl)c(O)cc2[C@H]2c3ccccc3CC[C@@H]21	1.41% [at 42.5 µM]	–
CN(C)CCc1c[nH]c2ccccc12	0.645%	–
CCN(CC)CCN1C(=O)CN=C(c2ccccc2F)c2cc(Cl)ccc21	0.95% [at 42.5 µM]	–
O=C1C[C@@H]2OCC=C3CN4CC[C@]56c7ccccc7N1[C@H]5[C@H]2[C@H]3C[C@H]46	0.134% [at 42.5 µM]	–
N#Cc1c[nH]cc1-c1cccc2c1OC(F)(F)O2	1.35%	–
O=S1OCC2C(CO1)C1(Cl)C(Cl)=C(Cl)C2(Cl)C1(Cl)Cl (stereo not drawn)	9.86%	–
O=C1C(Cl)=C(Cl)C(=O)C(Cl)=C1Cl	–	inactive
CCCCCCC[CH2][Sn]([Cl])([Cl])[CH2]CCCCCCC	–	68.5 µM (active)
CC1=C2C[C@H]3[C@@H](CC=C4C[C@@H](O)CC[C@@]43C)[C@@H]2CC[C@]12O[C@@H]1C[C@H](C)CN[C@H]1[C@H]2C	-0.574% [at 42.5 µM]	–
CO/N=C(\C(=O)OC)c1ccccc1CO/N=C(\C)c1cccc(C(F)(F)F)c1	-1.68%	–
C#CCC1=C(C)C(OC(=O)C2C(C=C(C)C)C2(C)C)CC1=O (stereo not drawn)	5.17%	–
CCOP(=O)(OCC)Oc1nc(Cl)c(Cl)cc1Cl	-3.06%	–
CCCC[N+]1(C)CCCC1 (tested in a mixture with another compound)	-2.7%	–
C[C@]12Cc3cn[nH]c3C[C@@H]1CC[C@@H]1[C@@H]2CC[C@@]2(C)[C@H]1CC[C@]2(C)O	9.48% [at 42.5 µM]	–
Nc1ccc(N=Nc2ccccc2)cc1	-4.9%	–
c1csc(-c2ccc(-c3cccs3)s2)c1	-2.49%	–
CN1C2CCC(C)(C)C1CC(OC(=O)C(O)(c1cccs1)c1cccs1)C2 (stereo not drawn)	-0.646% [at 42.5 µM]	–

SMILES	caspase-3/7 activation	Potency
COP(=O)(OC)Oc1ccc([N+](=O)[O-])cc1	1.04%	–
CC(C)(C)c1ccc(OP(=O)(Oc2ccccc2)Oc2ccccc2)cc1	-1.28%	–
C=Cc1cccc(CCl)c1	1.68% [at 240 µM]	–
C[C@H]1[C@H](c2ccc(Cl)cc2)SC(=O)N1C(=O)NC1CCCCC1	-0.892%	–
CSC1=N[C@@](C)(c2ccccc2)C(=O)N1Nc1ccccc1	-2.5%	–
S=C=NCCc1ccccc1	1.33%	–
CCOP(=S)(NC(C)C)Oc1ccccc1C(=O)OC(C)C (stereo not drawn)	1.93%	–
O=[N+]([O-])c1cccc2cccc([N+](=O)[O-])c12	-0.381%	–
CCN(CC)Cc1nccn1-c1ccc([N+](=O)[O-])cc1C(=O)c1ccccc1Cl	-0.464% [at 42.5 µM]	–
Cc1cc(C2CC2)nc(Nc2ccccc2)n1	-2.2%	–
FC(F)C(F)(F)OCC(Cn1cncn1)c1ccc(Cl)cc1Cl (stereo not drawn)	-1.81%	–
Cc1ccc2cc3c(ccc4ccccc43)c3c2c1CC3	-1.62% [at 42.5 µM]	–
Oc1ccc2[nH]cc(CCCCN3CC=C(c4ccccc4)CC3)c2c1	-0.101% [at 42.5 µM]	–
CCN(CC)CCc1c[nH]c2ccccc12	-0.322%	–
c1ccc(Nc2ccc(Nc3ccccc3)cc2)cc1	-2.78%	–
CCOP(=O)(Sc1ccccc1)Sc1ccccc1	-0.67%	–
